Laboratory results from PubChem BioAssay AID493191 (Broad Institute, 2011).
The whole screen tested about 1,300 compounds, of which about 330 (25%) were called active. How the calls were made is not given here. A selection follows. Potency and affinity values are given separately.

Assay: MALME3 melanoma cell viability loss, dose response, orthogonal assay for MITF inhibitor project, CellTiter-Glo, cherry-picked (AID 493191)
Details: CellTiter-Glo luminescence, 24 h; series mostly up to 35 µM; activity change, negative = inhibition: at the top concentration

Compound	activity change, negative = inhibition
CC1CCCC(NC(=O)NC(=O)CCl)C1C (centres undefined)	-14.4% (inactive)
CCCc1ccc(-c2ccc(/C=C/C(=O)O)cc2)nc1	-14.1% (inactive)
COc1cc(OC)cc(C(=O)N[C@H](C(=O)Nc2nc3ccccc3[nH]2)C(C)C)c1	-12.2% (inactive)
CCCCNc1nc(=S)n(-c2ccccc2)c(C)c1C(C)=O	-0.88% (inactive)
Cc1cc(Br)ccc1OCc1nc(-c2cccnc2)no1	22.1% (inactive)
CCOC(=O)c1cc(-c2ccc(OC)cc2)n[nH]1	-1.15% (inactive)
CC(=O)COc1ccc2cc(-c3ccccc3)c(=O)oc2c1	5.42% (inactive)
COc1ccc(Cn2c(-c3ccc(C)cc3)c[n+]3ccccc23)cc1	-41.9% (inactive)
CC(=O)N(c1nnc(-c2cccc(C)c2)s1)C1CCCC1	1.3% (inactive)
O=C(Nc1ccc2nc(-c3ccccc3)[nH]c2c1)c1ccco1	-2.15% (inactive)
Cc1cccc(NC(=O)Cc2ccc(Br)cc2)n1	3.14% (inactive)
C/C(=N\NC(=O)Cc1ccc(Cl)cc1)c1ccccn1	-36.5% (inactive)
CC(=NNc1nc2ccccc2o1)c1cc2ccccc2cn1	-27.3% (inactive)
NCCCNc1nc(N)c([N+](=O)[O-])c(NC2CCCCC2)n1	-4.7% (inactive)
CC(=O)c1ccc(N/C=C/C(=O)c2ccc(Br)cc2)cc1	-9.49% (inactive)
COc1ccc(NC(=O)c2scc(S(=O)(=O)C(C)C)c2N)cc1	2.91% (inactive)
C/C(=N\NC(=O)C(c1ccccc1)c1ccccc1)c1ccccn1	-16.6% (inactive)
CCOC(=O)C1(Cc2ccccc2)CCCN(CCCn2cccn2)C1 (centres undefined)	-1.46% (inactive)
Cc1csc(N/N=C/c2ccc([N+](=O)[O-])cc2)n1	-4.58% (inactive)
CN(C)S(=O)(=O)c1ccc(-c2csc(N/N=C/c3ccco3)n2)cc1	-18% (inactive)
COC(=O)c1ccc(/C=C(\C#N)C(=O)NC(C)c2ccccc2)cc1 (centres undefined)	-44.5% (inactive)
COc1ccc(/C=C2\SC(=O)N(CCCC(=O)Nc3cc(Cl)ccc3C(=O)O)C2=O)cc1	2.02% (inactive)
c1cc(CSc2nnc(-c3ccc4c(c3)OCO4)o2)ccn1	-39.7% (inactive)
COc1ccc2c(C)nc(Nc3nc(-c4ccccc4)cc(=O)[nH]3)nc2c1	-29.7% (inactive)

Compound	activity change, negative = inhibition
O=C(Nc1cc2c(cc1Cl)OCCO2)c1ccco1	2.69% (inactive)
Nc1nnnn1/N=C/C(Br)=C/c1ccccc1	-24.4% (inactive)
Cc1cc(C)nc(S/C=C/C(=O)c2ccccc2F)n1	-27.5% (inactive)
Cn1nc([N+](=O)[O-])nc1S(C)(=O)=O	-9.21% (inactive)
CN(C)c1ccc(CNc2ccccn2)cc1	-1.21% (inactive)
COC(=O)c1ccc(/C=N/Nc2nc(C)c(C)s2)cc1	-12.1% (inactive)
O=C(CCNc1ccccc1)c1ccc2c(c1)OCO2	7.65% (inactive)
CC1=NOC(=O)/C1=C\c1ccc(-c2cccc(Cl)c2)o1	-12.7% (inactive)
COc1cc2ccccc2cc1C(=O)Nc1ccc(N2CCN(C)CC2)cc1	-5.36% (inactive)
CCC1CCCCN1CCCNC(=O)c1cn(CC)c2ccc(S(=O)(=O)N(C)C3CCCCC3)cc2c1=O (centres undefined)	3.17% (inactive)
Cc1c(C(=O)N(CCO)Cc2ccccc2)oc2c(F)cccc12	-4.4% (inactive)
COc1ccc(NC(=O)C2COc3ccccc3O2)cc1 (centres undefined)	4.91% (inactive)
O=C(O)CSCC(=O)Nc1ccc(C2CCCCC2)cc1	-15.5% (inactive)
CC(C)OC(=O)CSc1nc2cc3c(cc2cc1C#N)OCO3	-0.146% (inactive)
Cc1nn(-c2ccccc2Cl)c(Cl)c1/C=N/Nc1cccc(C(=O)O)c1	-4.55% (inactive)
N#Cc1cc2c(nc1SC1CC(=O)N(c3ccccc3)C1=O)CCC2 (centres undefined)	-6.38% (inactive)
CCSc1ccccc1C(=O)n1nnc2ccccc21	-31.2% (inactive)
COc1ccc(/C=C/c2cc(C(F)(F)F)on2)cc1	6.62% (inactive)
Cc1[nH]nc(Nc2ccc(Br)cc2)c1[N+](=O)[O-]	-14.8% (inactive)
CCCCNC(=O)Nc1ccc(C2SCCS2)cc1	-0.988% (inactive)
Cc1ccccc1-n1ncc2c([N+](=O)[O-])cc([N+](=O)[O-])cc21	-38.6% (inactive)
COc1ccc(COC(=O)c2cc([N+](=O)[O-])ccc2N2CCOCC2)cc1F	11.2% (inactive)
CCN1CCc2c(sc(NC(=O)c3ccc(S(=O)(=O)N4CCCC4)cc3)c2C(=O)NC)C1	0.364% (inactive)
COc1ccc2nc(C)cc(SCC(=O)N/N=C/c3ccc(O)cc3O)c2c1	-15.7% (inactive)

Compound	activity change, negative = inhibition
COc1ccc(-c2nc(-c3ccncc3)no2)cc1OC	-2.17% (inactive)
COc1ccc(/C=N/Nc2ccccn2)cc1OC	7.25% (inactive)
COc1ccc(-c2cc(-c3ccccc3O)[nH]n2)cc1OC	14.5% (inactive)
O=C(Nc1nc2cc3c(cc2s1)OCO3)C1=COCCO1	-28.5% (inactive)
O=C(CCC(=O)c1ccc[nH]1)c1ccc(Cl)cc1	-1.41% (inactive)
C=CCn1c(C)cc(C(=O)Cn2ncc(Cl)c(Cl)c2=O)c1C	-34.7% (inactive)
Cc1c(C#N)c(NC(=O)CCl)n(Cc2ccc(F)cc2)c1C	-31.5% (inactive)
Nc1nc2n[nH]nc2c(=O)[nH]1	-21.7% (inactive)
CC(C)c1ccc(/C=C2\SC(=S)N(CCC(=O)N3CCCCC3CCO)C2=O)cc1 (centres undefined)	9.88% (inactive)
CSc1nc(N)n2nc(-c3ccccc3)cc2n1	-24.9% (inactive)
O=C(Nc1ccc2c(c1)OCCO2)c1ccoc1	-8.78% (inactive)
Cc1ccc(-c2noc(-c3ccno3)n2)cc1	-24.2% (inactive)
CC(=C/c1ccco1)/C=N/N1CCN(c2ccccc2)CC1	-19.4% (inactive)
COC(=O)C1=C(CN2CCCc3ccccc32)NC(=O)NC1c1ccc(F)cc1 (centres undefined)	-1.92% (inactive)
COc1ccc2nc(C)cc(NCc3cccc(C(F)(F)F)c3)c2c1	-2.53% (inactive)
O=C(CSCC(=O)Nc1ccccc1)N/N=C/c1c(O)ccc2ccccc12	-12.1% (inactive)
O=[N+]([O-])c1cccc(/C=N/Nc2ncc(Br)cn2)c1	6.28% (inactive)
Cc1cc2oc(=O)cc(C)c2cc1NC(=O)CCC(=O)O	-2.92% (inactive)
O=C(CNc1ccc2ccccc2c1)N/N=C/c1ccc([N+](=O)[O-])o1	-35.4% (inactive)
C=CCSC(=S)NC1CCS(=O)(=O)C1 (centres undefined)	-29.3% (inactive)
CCOC(=O)COc1ccc2ccccc2c1/C=C/[N+](=O)[O-]	-18.2% (inactive)
N/C(CS(=O)(=O)c1ccccn1)=N\OC(=O)c1ccccc1Cl	-2.74% (inactive)
O=C(O)/C=C/C(=O)c1ccc2c(c1)CCc1ccccc1-2	-35.3% (inactive)
C=CCN1C(=O)S/C(=C\c2ccc(N3CCOCC3)cc2C)C1=O	-19.1% (inactive)

Compound	activity change, negative = inhibition
CC(=O)Nc1ccc(-c2nc3ccccc3o2)cc1	7.41% (inactive)
CC(=O)Nc1cccc(-c2nnc(-c3ccccc3)o2)c1	-3.6% (inactive)
COc1cccc(/C=N/NC(=O)CN2CC(c3ccccc3)CC2=O)c1OC (centres undefined)	3.58% (inactive)
c1ccc(Cc2cc(-c3ccccc3)on2)cc1	5.16% (inactive)
Cc1ccc(C(=O)Nc2cnc3ccccc3c2)cc1	-11.4% (inactive)
COc1ccc(NC(=O)NC(=O)c2ccccc2)cc1	10.3% (inactive)
O=C(Nc1ccc(Cl)cc1)Nc1cccc(C(=O)O)c1	-1.06% (inactive)
Cc1ccc(NC(=O)c2ccccc2)cc1	5.52% (inactive)
Cc1ccc(NC(=O)c2cc(-c3cccs3)on2)cc1	4.72% (inactive)
CCN(CC)CCNC(=O)c1ccc(NC(=O)c2cccc(S(=O)(=O)N3c4ccccc4CC3C)c2)cc1 (centres undefined)	-17.4% (inactive)
O=[N+]([O-])/C=C\c1ccc(N2CCCC2)c(F)c1	-33.7% (inactive)
CN(C)c1ccc(C2=NOC(CN3C(=O)c4ccccc4S3(=O)=O)C2)cc1 (centres undefined)	-4.73% (inactive)
O=C(COC(=O)c1ccc(F)c([N+](=O)[O-])c1)NC(=O)NCc1ccccc1	-8.85% (inactive)
CCC(=O)Nc1cc(C(=O)OCC(=O)c2ccccc2Cl)ccc1C	1.33% (inactive)
O=C(NC1CC1)C1CCN(S(=O)(=O)c2ccc(Cl)c([N+](=O)[O-])c2)CC1	-35.8% (inactive)
Cn1cccc1C(=O)NC(=O)COC(=O)c1ccc(S(C)(=O)=O)c([N+](=O)[O-])c1	-11.1% (inactive)
O=C(NCCNc1ccccc1[N+](=O)[O-])c1cc(F)c(F)cc1Cl	-1.12% (inactive)
CN(CCC#N)C(=O)COC(=O)c1ccccc1C(=O)c1ccc(Cl)c([N+](=O)[O-])c1	-28.2% (inactive)
N/C(=N\OC(=O)Cc1cccs1)c1ccccc1	3.27% (inactive)
Cc1ccn2c(Nc3ccccc3)c(-c3ccccn3)nc2c1	-31.3% (inactive)
O=C(NC1CCCCC1)C(c1cccnc1)N(C(=O)CCl)c1cccc(Cl)c1 (centres undefined)	-10.9% (inactive)
CC1Cc2cc(-c3csc(N)n3)ccc2O1 (centres undefined)	6.44% (inactive)
O=C(O)c1ccc(C(=O)Nc2ccc(F)cc2)cc1	-0.194% (inactive)
CCOc1ccc(C(=O)Nc2cccc(C(=O)O)c2C)cc1Cl	7.12% (inactive)

Compound	activity change, negative = inhibition
O=C(Cc1ccccc1)Nc1ccc(NC(=O)c2ccco2)nc1	7.46% (inactive)
COc1ccc(NC(=O)c2cc(-c3ccccc3Cl)on2)cc1	1.29% (inactive)
CCOC(=O)c1ccc(NC(=O)c2ccc(C)c(S(=O)(=O)N3CCOCC3)c2)cc1	-8.59% (inactive)
CCOC(=O)c1ccc(NC(=O)c2ccnn2C)cc1	7.79% (inactive)
COc1ccccc1NS(=O)(=O)c1cc(NC(=O)c2ccc(Cl)nc2)ccc1Cl	-5.32% (inactive)
CCOc1ccc(NC(=O)c2ccccn2)cc1	-30.9% (inactive)
O=C1c2ccccc2S(=O)(=O)N1Cc1nc2ccccc2s1	-1.34% (inactive)
Cc1ccc2nc(-c3ccncc3)[nH]c2c1	-13.6% (inactive)
Fc1ccc(-c2nnc(-c3ccc(F)cc3)o2)cc1	-8.09% (inactive)
COCCCn1[nH]c2c3c(ccc2c1=O)C(=O)c1ccccc1C3=O	-28.8% (inactive)
O=C(Nc1nc2ccsc2c(=O)s1)C1CCC1	6.31% (inactive)
CN(c1ccc(O)cc1)c1nc(O)c(C2=c3ccccc3=NC2=O)s1	-6.42% (inactive)
Cn1cc(C(=O)N/N=C/c2c(O)ccc3ccccc23)ccc1=O	-16.5% (inactive)
Cc1cccc(-c2nc(C#N)c(NCc3ccco3)o2)c1	10.1% (inactive)
O=C(NC1CCCCCC1)c1cc2ccccc2oc1=O	-3.85% (inactive)
O=C(Nc1ccccc1)C1Cc2ccccc2CN1C(=O)c1ccco1 (centres undefined)	-4.95% (inactive)
C=CCNc1nc(-c2ccccn2)nnc1-c1ccccc1	-18.7% (inactive)
COc1ccc(NC(=O)Nc2ccc(F)c(F)c2)c(OC)c1	18.8% (inactive)
CCOC(=O)c1ccc2c(c1)n(CC)c(/C=C/N(C)c1ccccc1)[n+]2CC	-27.6% (inactive)
CCn1c(/C=C/N(C)c2ccccc2)[n+](CC)c2ccc(Cl)cc21	-25.4% (inactive)
Nc1c2c(=O)oc(-c3ccccc3)cc2nn1-c1ccccc1	-0.126% (inactive)
COc1cccc(C(=O)N/N=C(/c2ccccc2)c2ccccn2)c1	-23.3% (inactive)
COc1cc(C(=O)Oc2c(CN3CCOCC3)cc(Cl)c3cccnc23)cc(OC)c1OC	-44.2% (inactive)
